Sfp inh: inhibitors of Bacillus subtilis Sfp phosphopantetheinyl transferase; Biochemical Sfp PPTase activity, qHTS; Potency, µM, without a hit: largest response in the series, negative = inhibition, usual class: inhibitors; 310,000 compounds, 3.5% hits;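 further: the enzyme is Sfp with the accession as filed and its product quenches rhodamine fluorescence; 0% = enzyme reaction without inhibitor and -100% = no enzyme wells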
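After 15 min at room temperature with compound, 15 nM Sfp received 5 uM rhodamine-CoA plus 12.5 uM BHQ-2-ybbR (50 mM Hepes pH 7.6, 10 mM MgCl2). Rate came from the fluorescence difference over 30 min, ex 525/em 598 nm.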
HP1b binding inh: blocks HP1-beta chromodomain binding to methylated histone tails; P83916; AlphaScreen HP1-beta / biotin-H3K9me3 peptide binding; Potency, µM (titrated, usually from 114 µM), without a hit: at the top dose activity change, negative = inhibition, usual class: inhibitors; 390,000 compounds, 0.56% hits; AID 540317; further: nearly all actives have a fitted effect of over 70% in size
Target sequence (P83916 whole entry, looked up): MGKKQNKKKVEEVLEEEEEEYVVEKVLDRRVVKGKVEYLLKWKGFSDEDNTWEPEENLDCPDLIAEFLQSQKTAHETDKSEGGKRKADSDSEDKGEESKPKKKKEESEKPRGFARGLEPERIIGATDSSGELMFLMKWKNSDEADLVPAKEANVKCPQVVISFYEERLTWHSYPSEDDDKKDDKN
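AlphaScreen: HP1-beta (50 nM) preformed 30 min with biotin-H3(1-18)K9me3 peptide (50 nM) in PBS pH 7.4, 0.01% Tween-20. Compound added for 30 min at RT, then streptavidin donor/nickel chelate acceptor beads (10 ug/mL) for 30 min.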
G9a inh: inhibitors of human histone lysine methyltransferase G9a. Q96KQ7. G9a H3K9 monomethylation, AlphaScreen, 2 h. Potency, µM (series often up to 102 µM), inactives show top-dose activity, negative = inhibition, hits mostly inhibitors. 350,000 compounds, 8.8% hits. AID 504332; further: on the % scale 0 is the no-effect control and ±100 the full control effect; nearly all actives have a fitted effect of over 75% in size
Target sequence (Q96KQ7 913-1193 limits assumed): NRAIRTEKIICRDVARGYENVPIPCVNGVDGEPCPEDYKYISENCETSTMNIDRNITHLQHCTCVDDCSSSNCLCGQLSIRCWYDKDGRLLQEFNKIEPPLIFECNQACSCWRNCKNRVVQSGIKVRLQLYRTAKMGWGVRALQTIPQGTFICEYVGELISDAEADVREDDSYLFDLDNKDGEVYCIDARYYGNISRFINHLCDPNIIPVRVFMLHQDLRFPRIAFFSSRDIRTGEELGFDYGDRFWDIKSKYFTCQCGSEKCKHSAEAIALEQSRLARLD
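Chemiluminescent proximity detection of H3K9 monomethylation, read after 10 min bead incubation in the dark. Reaction: 20 nM G9a, 500 nM biotin-H3K9 peptide, 20 uM SAM cofactor, 2 h, room temperature, following 15 min enzyme-compound preincubation.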
BAZ2B inh: BAZ2B (human) inhibition; Q9UIF8; AID 504333; Potency, µM (highest dose often 114 µM), for the others: at the highest dose activity change, negative = inhibition, hits mostly inhibitors; 360,000 compounds, 4.4% hits; AlphaScreen BAZ2B-H3K14Ac peptide displacement; further: on the % scale 0 is the no-effect control and ±100 the full control effect; nearly all actives have a fitted effect of over 60% in size
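Compounds, titrated to a top concentration of 110 uM, were incubated 30 min at room temperature with preformed BAZ2B/acetyl-K14 H3 peptide complex (50 nM each). Proximity signal was measured by AlphaScreen after 20 min with beads.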
JMJD2A Tudor: blocks the human JMJD2A Tudor domain; AlphaScreen JMJD2A-Tudor / H3K4me3 peptide binding; O75164; 390,000 compounds, 4.4% hits; Potency, µM (titrated, usually from 114 µM), for inactives: at the highest dose activity change, negative = inhibition, hits mostly inhibitors; AID 504339; further: on the % scale 0 is the no-effect control and ±100 the full control effect; nearly all actives have a fitted effect of over 50% in size
12-LOX inh: ALOX12 (human) lipoxygenase inhibition | P18054 | purified 12hLO, xylenol orange hydroperoxide absorbance | Potency, µM (top dose mostly 108 µM), without a hit: at the highest dose activity change, negative = inhibition, most hits filed as inhibitors | 580,000 compounds, 1.1% hits | AID 1671190; further: on the % scale 0 is the no-effect control and ±100 the full control effect
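Purified human 12hLO (150 nM final) in 25 mM Hepes, 0.01% Triton X-100, pH 7.0 was preincubated 15 min at room temperature with compound. Then 40 uM arachidonic acid was added, 30 min. Hydroperoxide was read by Fe-XO absorbance ratio 573/405 nm.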
* marks the source's active call; other numbers are inactive results; u = inconclusive; x = no result given; [ ] = remark or other dose. Compounds with a hit are over-represented: about 8.7% of the library has one in this group of screens. The call rests on the fitted dose curve; in most records, active means well fitted curve in the direction sought with a large enough effect; inconclusive means small, poorly fitted or top-dose-only effect, or another doubt; inactive means no such curve, though single readings can be large; an effect the other way counts as inactive or inconclusive. Potency means the concentration at half of the fitted maximal effect.

SMILES | Sfp inh | HP1b binding inh | G9a inh | BAZ2B inh | JMJD2A Tudor | 12-LOX inh
CCCS(=O)(=O)N1CCCC(C(=O)NCCCOC)C1 (centres undefined) | x | 3% | 5%[59 µM] | 2% | -27% | -3%
Cc1ccccc1OCc1nnc(SC(C)C(=O)O)n1-c1ccccc1 (centres undefined) | x | x | x | x | x | -18%
O=C(CSc1nncs1)Nc1cc(S(=O)(=O)N2CCOCC2)ccc1N1CCCC1 | x | 26% | 35µM* | -6% | -4% | u
Cc1ccc(C(=O)NCCc2c[nH]c3ccc(Cl)cc23)cc1 | x | x | x | x | x | -61%
O=C(CN1CC(=O)Oc2ccccc21)OCC(=O)c1cccc(Br)c1 | 71µM* | 59% | 45µM* | 8.9µM* | 40µM* | x
Oc1[nH]c2ccccc2c1N=Nc1nc(Nc2ccccc2)nc(N2CCOCC2)n1 | 16µM* | 34% | -37% | u | -11% | 0%
O=C(Nc1cccc2ccccc12)O[C@@H]1CO[C@H]2[C@@H]1OC[C@@H]2NC(=S)Nc1cccc2ccccc12 | x | x | x | x | x | 50µM*
CCCn1c(CCC(=O)O)ccc1-c1cccs1 | 25µM* | 16% | u | u | -26% | u
COc1cc(C(C[N+](=O)[O-])c2c(N)n(C)c(=O)n(C)c2=O)ccc1O (centres undefined) | -2% | -4% | 50µM* | -27% | -9% | -1%
COC(=O)c1ccccc1NC(=O)Cc1nc(-c2ccccc2)sc1-c1ccc(C)cc1 | -17% | 46% | 45µM* | -3% | -12%[57.1 µM] | u
COC(=O)[C@]1(C)N[C@H](c2ccc(-c3ccc(OC)cc3)cc2)[C@@H]2C(=O)N(C)C(=O)[C@@H]21 | x | 57% | x | x | -21% | 1%
O=C(O)c1ccc(N/N=C/c2ccc(OC(=O)c3cccc(Cl)c3)cc2)cc1 | 40µM* | u | 2%[12.7 µM] | 50µM* | -19%[11.4 µM] | u
c1ccc(-c2onc(-c3ccco3)c2-c2ccc3[nH]ccc3c2)cc1 | -11% | -4% | 40µM* | u | u | u
Cc1ccc(C)c(N2CCN(C(=O)c3ccc(N4CCOCC4)c([N+](=O)[O-])c3)CC2)c1 | -14% | 45µM* | 45µM* | u | 56µM* | -1%
COc1ccccc1NC(=O)c1cc2c(n1C)CCN(Cc1ccc(F)cc1)C2 | x | x | x | x | x | 35%
COc1cc2ncnc(N(C)Cc3csc(C)n3)c2cc1-c1ccc2c(c1)OCO2 | x | x | x | x | 8.9µM* | x
COc1ccc(CCn2c(C)ccc2C)cc1OC | 14% | x | -6%[59 µM] | -8% | x | x
CCN1C(=O)C(O)(CC(=O)c2ccc3c(c2)OCO3)c2ccccc21 (centres undefined) | x | x | x | x | x | 15%
S=c1[nH]nc(-c2cc(-c3ccccc3)n[nH]2)n1/N=C/c1ccc(Cl)c(Cl)c1 | -24% | 129% | u | 45µM* | 50µM* | u
CC1CCN(CCOc2cc(Cl)ccc2Cl)CC1 | -14% | u | u | 50µM* | 3.5µM* | u
COCCCNc1nc2c([S+](=O)([O-])c3ccncc3)nnn2c2ccccc12 | x | x | x | x | x | -1%[6.33 µM]
O=C1C=CC(=O)N1CCCCCCCCCCN1C(=O)C=CC1=O | x | u | x | x | u | 2µM*
Nc1nc(C2CC(N)C2)cc(N2CCN(C3CCCC3)C(=O)C2)n1 (centres undefined) | x | x | x | x | x | 36%
O=C(NCCNCc1ccccc1)c1ccco1 | x | -11%[57 µM] | x | x | 25µM* | 28µM*
S=c1sc2c(Cl)ncnc2n1-c1ccccc1 | 5% | 26% | 45µM* | -23% | 1% | -13%
C#CCOCCOCCOCCNc1nc(N2CCOCC2)nc(N2CCN(C(=O)[C@H]([C@@H](C)CC)n3cc(CCCN=C(N)N)nn3)CC2)n1 | -5% | 33% | 50µM* | -36% | -12% | u
CCCCCCCCCCCCCCCCCCc1ccc(C(=O)/C=C/C(=O)O)cc1 | -3% | x | 4%[59 µM] | x | x | -11%
CCCCCCSC1=C(C#N)C(c2ccc(C)o2)CC(=O)N1 (centres undefined) | -10% | 21% | u | u | -20% | u
COC(=O)c1ccc(CSc2nc3scc(-c4cccs4)c3c(=O)[nH]2)o1 | 56µM* | 4% | u | x | 45µM* | 0%
CSCC[C@H](NC(=O)[C@@H]1Cc2ccccc2CN1)C(=O)NC(C)c1ccccc1 (some centres undefined) | 5% | 21% | 22µM* | -28% | u | 14%
